# PubChem BioAssay AID686978 (National Center for Advancing Translational Sciences (NCATS), 2013)
# The whole screen tested about 420,000 compounds, of which about 64,000 (15%) were called active. Another 27% or so got no clear call; they are omitted. The call rests on the fitted dose curve; in most records, active means well fitted inhibition curve with a large enough effect; inconclusive means small, poorly fitted or top-dose-only effect; inactive means flat fitted curve, though single readings scatter. These entries were drawn from the full list.
# Experiment: qHTS for Inhibitors of human tyrosyl-DNA phosphodiesterase 1 (TDP1): qHTS in cells in absence of CPT; further: nearly all actives have a fitted effect of over 55% in size
# Conditions: DT40 Tdp1-/- hTDP1 cells, no CPT, ATP luminescence, 48 h; activity change, negative = growth inhibition: at 46.2 µM (top of the series)
# Summary of the method: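 Chicken DT40 Tdp1-/- cells complemented with human TDP1, screened without camptothecin (DMSO vehicle only), 400 cells/well. Compounds pin-transferred, cells incubated at 37 °C for at least 48 hr. Growth read as ATP-dependent luminescence (CellTiter-Glo, 30 min at RT).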
# On the % scale 0 is the no-effect control and ±100 the full control effect; potency means the concentration at half of the fitted maximal effect.
Compound,"activity change, negative = growth inhibition",Potency
O=S1(=O)CCN(Cc2ccccc2)CC1,2.2% (inactive),
CC(CN1CCOCC1)c1ccccc1 (configuration not stated),2.15% (inactive),
CC(=O)c1cccc(Nc2ccc3cc(S(=O)(=O)N4CCC(C)CC4)ccc3n2)c1,,16.4 µM (active)
CCCS(=O)(=O)N1CCN(C(=O)c2cccs2)CC1,-5.67% (inactive),
Cc1ccc(Cn2c(=O)n(CCCC(=O)NCc3ccccc3Cl)c(=O)c3ccccc32)cc1,-2.45% (inactive),
CN(C)CCCN1C(=O)CSC1c1ccc([N+](=O)[O-])cc1 (configuration not stated),-10.4% (inactive),
O=C(CN1CCSCC1)N/N=C/c1ccc(F)cc1,-12.8% (inactive),
O=C(c1ccccc1)N1CCN(c2ccc([N+](=O)[O-])c(NCc3ccco3)c2)CC1,,16.4 µM (active)
CCCC1(C(=O)OC)NC(c2ccco2)C2C(=O)N(C)C(=O)C21 (configuration not stated),10.1% (inactive),
CN(CC(=O)NC1CCCC1)S(=O)(=O)c1cnc[nH]1,11.5% (inactive),
O=c1c2c(nc3cc(-c4cccc(Cl)c4)[nH]n13)CCCC2,,20.6 µM (active)
Cc1cccc(NC(=O)CSc2nnc(-c3ccco3)o2)c1,4.91% (inactive),
CCC1(C)COC(c2ccc(OC)c(OC)c2)OC1 (configuration not stated),-16.8% (inactive),
COc1ccc(CNC(=O)[C@H](Cc2c[nH]c3ccccc23)NC(C)=O)cc1OC,-6.89% (inactive),
CCc1cccc(C)c1NC(=O)COC(=O)CC1CCCC1,4.08% (inactive),
Cc1ccc2c(=O)c(C(=O)c3ccc(F)cc3)cn(CC(=O)NC3CCCCC3)c2n1,-11.5% (inactive),
CCCN(C(=O)COC(=O)CNS(=O)(=O)c1ccc(NC(C)=O)cc1)C1CCS(=O)(=O)C1 (configuration not stated),24.2% (inactive),
CCSc1nc2sc3c(c2c(=O)[nH]1)CC(C)(C)OC3,-19.9% (inactive),
ClC/C=C/C[n+]1ccccc1Cl,-12.5% (inactive),
CCN=C1SC(CC(=O)Nc2ccc(C)cc2)C(=O)N1CC (configuration not stated),3.16% (inactive),
CC(C)=C1SC(N2CCN(c3cccc(C)c3)CC2)=NC1=O,,20.6 µM (active)
CNC(=O)C(NC(=O)c1ccccc1)=C(C)C,5.77% (inactive),
Cc1nc2ccccc2c(C)c1C(=O)c1ccc(F)cc1,-6.13% (inactive),
CCn1c(CNc2ccc(OC)cc2)nnc1SCC(=O)c1ccc(OC)cc1,-21.5% (inactive),
C[C@H]1CN([C@@H](C)CO)C(=O)CCCn2cc(nn2)CO[C@@H]1CN(C)S(=O)(=O)c1cccc(C#N)c1,-2.79% (inactive),
COCC1CCN(C(=O)C2CCC(=O)N(Cc3cccc(C(F)(F)F)c3)C2)CC1 (configuration not stated),-1.97% (inactive),

Compound,"activity change, negative = growth inhibition",Potency
COc1ccc(CN2CCCC(N3CCc4ccccc4C3)C2)c(O)c1 (configuration not stated),-21.1% (inactive),
CCOCCCNC(=O)C(NC(=O)CNC(=O)c1ccccc1)c1ccc(C)cc1 (configuration not stated),-23.2% (inactive),
CN=C1SC(C(=O)O)CC(=O)N1C (configuration not stated),1.26% (inactive),
CCN(Cc1ccncc1)C(=O)CCc1ccccc1,-10.6% (inactive),
CC1CCCCC1NC(=O)Cn1c(=O)cnc2ccccc21 (configuration not stated),-4.01% (inactive),
CCNC(=O)C1CCCN(C(=O)c2ccc(OC)cc2OC)CC1 (configuration not stated),-2.02% (inactive),
CS(=O)(=O)c1ccc2nc(NC(=O)c3ccc(N4CCCC4=O)cc3)sc2c1,-0.935% (inactive),
O=C(/C(=C/c1cccc(Cl)c1)c1nc2ccccc2[nH]1)c1ccccc1,,23.1 µM (active)
COc1ccc(N2C(=O)CCC(C(=O)N(C)C3CCCCC3)C2c2ccc(OC)c(OC)c2)cc1 (configuration not stated),-18% (inactive),
Cc1ccc(CNC(=O)CC2Sc3ccccc3NC2=O)cc1 (configuration not stated),-2.06% (inactive),
CC(=O)Nc1ccc(S(=O)(=O)N2CCC(N(C)CCC(C)C)CC2)cc1,-14.4% (inactive),
COc1ccc(C(c2nnnn2C2CCCC2)N2CCN(C/C=C/c3ccccc3)CC2)cc1 (configuration not stated),,16.4 µM (active)
CCc1nc(C)ccc1OCC(=O)N(CC)CC,-10.2% (inactive),
CC(NC(=O)CCCC1CCCCC1)c1ccc(S(N)(=O)=O)cc1 (configuration not stated),-26.5% (inactive),
FCOC(C(F)(F)F)C(F)(F)F,-11.4% (inactive),
COc1ccc(N2CCN(C(=O)CSCc3nc(-c4ccccc4Cl)oc3C)CC2)cc1,,16.4 µM (active)
CCOc1ccc(S(=O)(=O)N2CCC(c3ccccc3)CC2)cc1C(=O)O,9.36% (inactive),
Cc1cc(NC(=O)CC(C)C)cc(-c2nc3ncccc3o2)c1O,-1.14% (inactive),
COCCCN1C(=O)C(=O)/C(=C(/O)c2ccc3c(c2)CC(C)O3)C1c1cccnc1 (configuration not stated),-3.28% (inactive),
Cc1ccc2nc(-c3cccc(Br)c3)cc(C(=O)Nn3cnnc3)c2c1,6.51% (inactive),
COc1ccc(CC(=O)N2N=C(C)CC2(O)C(F)(F)F)cc1 (configuration not stated),,3.26 µM (active)
C/C(=C\C(=O)c1cccnc1)Nc1ccc(C)c(C)c1,-6.65% (inactive),
CCc1ccc(NC(=O)Cn2ncn3c(cc4ccccc43)c2=O)cc1,-18.2% (inactive),
COc1ccccc1N1CCN(c2ncnc3onc(-c4cccc(Cl)c4)c23)CC1,-0.348% (inactive),
COC(=O)N1CCC2(CCCN(Cc3ccccc3OC)C2)CC1,-0.23% (inactive),
Cc1nnc(OCC(=O)NCCC2=CCCCC2)c2ccccc12,-11.7% (inactive),

Compound,"activity change, negative = growth inhibition",Potency
Cc1nc2cnc(Nc3ccccc3)nc2n(C[C@H]2CCCO2)c1=O,-7.1% (inactive),
CCCSc1nsc(N)n1,-9.3% (inactive),
CN1CCN(/N=C/c2ccc(C#N)cc2)CC1,-20.6% (inactive),
Cc1ccc2[nH]c(=O)c(CC(=O)O)c(-c3ccccc3)c2c1,,inactive
CC(/C=C/c1ccco1)=N/NC(=O)C1COc2ccccc2O1 (configuration not stated),,16.4 µM (active)
CCCCC(CC)CNC(=O)C1CCN(S(=O)(=O)c2cccc3nsnc23)CC1 (configuration not stated),-26.8% (inactive),
O=C(COc1ccc(Cl)cc1)NC(=S)Nc1ccccc1N1CCOCC1,-2.65% (inactive),
COc1ccc(C(CC(=O)c2ccccc2)S(=O)(=O)c2ccccc2)cc1 (configuration not stated),,18.4 µM (active)
CC1=C(C(=O)Nc2ccccc2)C(c2ccc(C)cc2)n2nc(SCc3ccccc3C)nc2N1 (configuration not stated),-22.3% (inactive),
COc1ccc(/C=N/NS(=O)(=O)c2ccc(NC(C)=O)cc2)cc1,2.6% (inactive),
O=C(Nc1cccc2ccccc12)N1CCN(Cc2ccc3c(c2)OCO3)CC1,-18.2% (inactive),
CC(C)Oc1ccc(C2NC(=O)NC2=O)cc1 (configuration not stated),1.33% (inactive),
O=C(O)c1ccc(Cn2c(=S)[nH]c3cc(Cl)ccc3c2=O)cc1,-6.36% (inactive),
COc1ccc(CN2C[C@H]3CON(C)[C@H]3C[C@H]2c2ccc(-c3cccc(F)c3)cc2)cc1,,16.4 µM (active)
CCOC(=O)c1ccc(N2C(=O)c3n[nH]c(C)c3C2c2ccc(O)c(OC)c2)cc1 (configuration not stated),,18.4 µM (active)
CC(C)(C)NC(=O)CN1CCC(NC(=O)C23CC4CC(CC(C4)C2)C3)CC1,-4.57% (inactive),
COc1ccc(Cl)cc1N(CC(=O)N1CCCCC1)S(C)(=O)=O,-8.52% (inactive),
Cc1ccc(N(Cc2ccc(C(=O)Nc3ccccc3C(=O)NCc3ccco3)cc2)S(C)(=O)=O)cc1C,,18.4 µM (active)
CN(C)C(=O)c1ccc(-c2cncnc2Nc2ccccc2)cc1,-23.9% (inactive),
CN(C(=O)COC(=O)c1ccc(Br)o1)c1c(N)n(Cc2ccccc2)c(=O)[nH]c1=O,-17.2% (inactive),
CCOC(=O)CCCCCC(=O)Nc1ccc2c(c1)CC(=O)N([C@@H](C)CO)C[C@H](C)[C@@H](CN(C)Cc1ccccc1)O2,-22.9% (inactive),
CCOC(=O)c1c(C2CC2)csc1NC(=O)CSCc1c(C)noc1C,,inactive
Cc1ccc(-n2nnnc2CNC(=O)c2ccccc2C)cc1C,-10.6% (inactive),
COc1ccccc1CNC(=O)C1Cc2ccccc2C(=O)O1 (configuration not stated),9.48% (inactive),
Cn1nnnc1SCC(=O)Nc1nc2ccccc2s1,-4.07% (inactive),
Cc1ccc(N2CCN(/N=C/c3cccs3)CC2)cc1,-15.1% (inactive),

Compound,"activity change, negative = growth inhibition",Potency
O=C(C[C@H]1C[C@H]2c3cc(NS(=O)(=O)c4ccc(F)cc4)ccc3O[C@H]2[C@H](CO)O1)NCc1cc(F)ccc1F,,18.4 µM (active)
O=C(Nc1cccc([N+](=O)[O-])c1)Nn1cnnc1,15.6% (inactive),
COc1ccc(C(=O)C2CCCN(C(=O)c3ccc(OC)o3)C2)c(C)c1 (configuration not stated),,16.4 µM (active)
CC(=O)Nc1cccc(Nc2nc(-c3cccs3)nc3ccccc23)c1,,8.2 µM (active)
CC(NS(=O)(=O)c1ccccc1)c1n[nH]c(=S)n1-c1ccccc1 (configuration not stated),-1.17% (inactive),
CCc1nnc(NC(=O)CSc2nc(SC)ns2)s1,-24.6% (inactive),
CC(=O)Cc1nsc(NC(=O)c2ccc(Cl)cc2Cl)n1,-8% (inactive),
O=C(Nc1ccccc1C(=O)N1CCOCC1)C1CCC(=O)N1C1CCCC1 (configuration not stated),5.03% (inactive),
CCOC(=O)C1(Cc2cccc(OC)c2)CCN(C(C)CC(C)(C)O)CC1 (configuration not stated),-28.5% (inactive),
COc1ccc(OC)c(CCNC(=O)CCCn2c(=O)c3cccn3c3cccnc32)c1,,20.6 µM (active)
COc1ccc(C)cc1NC(=O)CNCc1cccs1,-1.9% (inactive),
O=[N+]([O-])c1cccc(S(=O)(=O)NCc2ccccn2)c1,-0.0361% (inactive),
COCC(=O)Nc1cc(C(=O)N2CCCC(c3ccccc3)CC2)c2c(c1)nc(-c1ccncc1)n2C (configuration not stated),-24.5% (inactive),
CCOCCCNC(=O)C(NC(=O)Cc1c[nH]c2ccccc12)c1ccc(OC)cc1 (configuration not stated),-15% (inactive),
Cn1nccc1NC(=O)CC(CC(=O)O)c1ccccc1 (configuration not stated),2.44% (inactive),
Cc1ccc(C)c(OCCC(=O)OCC(=O)N2CCN(c3ccccc3)CC2)c1,-20.4% (inactive),
CC(=O)N1c2ccc(S(=O)(=O)N3CCC(C(=O)N4CCN(c5ccccc5)CC4)CC3)cc2CC1C (configuration not stated),,20.6 µM (active)
CC(CNC(=O)c1ccc(Br)o1)NC(=O)c1ccc(Br)o1 (configuration not stated),,4.61 µM (active)
CC(=O)Nc1cc(C(=O)O)ccc1S(=O)(=O)c1ccc(Cl)cc1,-8.93% (inactive),
Cc1cnc(NC(=O)CSc2nnc(-c3ccccc3)n2Cc2ccccc2)s1,-22.3% (inactive),
O=S(=O)(N/N=C\c1cccn1-c1ccccc1)c1ccc2ccccc2c1,-13.6% (inactive),
COc1ccc2c(c1)c1ncn(Cc3ccccn3)c(=O)c1n2C,4.45% (inactive),
Cc1ccc(C2=CSC3=NS(=O)(=O)CCN23)cc1C,-17.4% (inactive),
Cc1nc2scc(-c3cccs3)c2c(=O)n1N,-27.9% (inactive),
